Molecules are shown by their SMILES. This is part of a sample that, as a whole, favours compounds with a hit. Of some 83,000 tested, about 20% had one in any assay.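 Compound tested at a single concentration for 48 hours in 96-well plates; a percent growth value below 10 was scored as active.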 A number with no mark means an inactive call. The source made the active and inactive calls.

Among the test systems are NCI-H23 lung; NCI-H226 lung; NCI-H322M lung; HOP-62 NSCLC; HOP-92 NSCLC; NCI-H522 lung; A549/ATCC NSCLC; 786-0 renal; DU-145 prostate; K-562 leukemia; MALME-3M melanoma; MDA-MB-231 breast; RXF 393 renal; SF-268 CNS; SF-295 CNS; SF-539 CNS; UACC-257 melanoma; M14 melanoma; NCI-H460 lung; COLO 205 colon.
Assay in all cases: NCI-60 one-dose screen, 48 h (100 = growth as untreated, 0 = no growth, -100 = all killed)
Common to all, as to conditions: 10 µM

For the molecule `Cc1cc(=O)cc(C)n1-c1ccccc1`, the growth was 96.5% with NCI-H23 lung; 96.3% in the experiment with NCI-H226 lung; 106% with NCI-H322M lung; 99.6% in the experiment on HOP-62 NSCLC; 90.6% in the experiment with HOP-92 NSCLC; 102% with NCI-H522 lung. Besides, the growth was 99.1% with A549/ATCC NSCLC; 90% in the experiment with 786-0 renal; 121% in the experiment with DU-145 prostate; 105% in the experiment with K-562 leukemia; 99.3% in the experiment on MALME-3M melanoma; 106% with MDA-MB-231 breast. Moreover, the growth in the experiment with RXF 393 renal was 104%; with SF-268 CNS, 109%; in the experiment on SF-295 CNS, 96.3%; in the experiment on SF-539 CNS it was 102%; in the experiment on UACC-257 melanoma it was 106%; in the experiment with M14 melanoma it was 101%.
Regarding `CC(C)=CC(=O)OC(=O)C=C(C)C`, the growth is 117% with NCI-H23 lung; 93.5% in the experiment with NCI-H226 lung; 104% in the experiment on NCI-H322M lung; 103% with HOP-62 NSCLC; 106% with NCI-H460 lung; 106% in the experiment with 786-0 renal. The growth in the experiment on COLO 205 colon is 113%; in the experiment with DU-145 prostate, 101%; in the experiment on K-562 leukemia, 99.1%; in the experiment with MALME-3M melanoma it was 101%; in the experiment on MDA-MB-231 breast, 99.6%; in the experiment with RXF 393 renal, 102%. The growth in the experiment on SF-268 CNS is 103%; in the experiment on SF-295 CNS, 111%; with SF-539 CNS it was 105%; in the experiment on M14 melanoma, 107%.
Regarding `COc1cc(CCN=Cc2ccccc2O)c([N+](=O)[O-])cc1OC`, the growth with NCI-H23 lung was 100%; in the experiment on NCI-H226 lung it was 104%; in the experiment with NCI-H322M lung it was 101%; with HOP-62 NSCLC, 91.9%; in the experiment on NCI-H460 lung, 108%; in the experiment with A549/ATCC NSCLC it was 102%. The growth in the experiment on 786-0 renal was 92.6%; in the experiment on DU-145 prostate, 113%; with K-562 leukemia, 94.9%; in the experiment with MALME-3M melanoma, 89.5%; in the experiment with MDA-MB-231 breast it was 112%; with RXF 393 renal it was 111%. In addition, the growth was 100% in the experiment with SF-268 CNS, 87.4% in the experiment on SF-295 CNS, 106% in the experiment with SF-539 CNS and 95.6% with M14 melanoma.
For `NC(=S)NN=C1CCCC1`, the growth is 83.2% with NCI-H23 lung; 95.6% in the experiment with NCI-H226 lung; 91.7% in the experiment with NCI-H322M lung; 95% with HOP-62 NSCLC; 82.1% with HOP-92 NSCLC; 99.8% in the experiment on NCI-H522 lung. Also, the growth was 81.1% in the experiment with A549/ATCC NSCLC; 106% with 786-0 renal; 101% in the experiment on COLO 205 colon; 96.8% with DU-145 prostate; 65.7% with K-562 leukemia; 85.3% in the experiment with MALME-3M melanoma. Also, the growth in the experiment with MDA-MB-231 breast was 95%; in the experiment on RXF 393 renal, 107%; with SF-268 CNS, 89.3%; in the experiment with SF-295 CNS, 95.7%; in the experiment with SF-539 CNS it was 110%; in the experiment on UACC-257 melanoma, 66.9%. Moreover, the growth in the experiment with M14 melanoma is 83.1%.
For the molecule `O=C(/C=C/C(=O)c1ccccc1)c1ccccc1`, the growth with NCI-H23 lung is 99%; in the experiment with NCI-H226 lung, 107%; in the experiment on NCI-H322M lung, 116%; in the experiment with HOP-62 NSCLC, 109%; with HOP-92 NSCLC, 96.3%; with NCI-H522 lung, 74.8%. Besides, the growth in the experiment with A549/ATCC NSCLC was 105%; in the experiment on 786-0 renal, 103%; in the experiment on COLO 205 colon, 70.1%; in the experiment on DU-145 prostate, 115%; with K-562 leukemia, 41.9%; with MALME-3M melanoma, 131%. Further, the growth with MDA-MB-231 breast is 110%; in the experiment on RXF 393 renal it was 118%; in the experiment on SF-268 CNS, 107%; in the experiment with SF-295 CNS it was 99%; with SF-539 CNS, 114%; in the experiment with UACC-257 melanoma, 119%. The growth with M14 melanoma is 111%.
As to `CC(C)C1CCCCC1O` (stereo not given), the growth with NCI-H23 lung was 95.4%; in the experiment with NCI-H226 lung, 112%; in the experiment with NCI-H322M lung, 124%; in the experiment on HOP-62 NSCLC, 102%; in the experiment with HOP-92 NSCLC it was 101%; in the experiment on A549/ATCC NSCLC, 102%. Besides, the growth is 108% with COLO 205 colon; 113% in the experiment with DU-145 prostate; 164% in the experiment with K-562 leukemia; 117% with MALME-3M melanoma; 99.4% in the experiment with MDA-MB-231 breast; 112% in the experiment with RXF 393 renal. Further, the growth was 99.5% in the experiment on SF-268 CNS, 111% with SF-295 CNS, 101% in the experiment on SF-539 CNS and 101% in the experiment with UACC-257 melanoma.
For the molecule `CCCCCCCO`, the growth in the experiment on NCI-H23 lung is 106%; in the experiment with NCI-H226 lung, 94.7%; with NCI-H322M lung it was 92.6%; with HOP-62 NSCLC, 98.8%; in the experiment with HOP-92 NSCLC, 88.7%; in the experiment with A549/ATCC NSCLC, 102%. Also, the growth in the experiment on 786-0 renal was 110%; in the experiment with COLO 205 colon, 118%; in the experiment on DU-145 prostate it was 114%; in the experiment on K-562 leukemia, 106%; in the experiment on MDA-MB-231 breast it was 104%; in the experiment on RXF 393 renal, 97.3%. Besides, the growth with SF-268 CNS is 125%; in the experiment on SF-539 CNS it was 89.5%; in the experiment on UACC-257 melanoma it was 93.5%; in the experiment with M14 melanoma it was 98.5%.
In the case of `CC1(C)S(=O)(=O)OCCOS1(=O)=O`, the growth was 103% in the experiment with NCI-H23 lung; 102% in the experiment on NCI-H226 lung; 100% with NCI-H322M lung; 98.4% in the experiment with HOP-62 NSCLC; 83.8% in the experiment with HOP-92 NSCLC; 99.6% with NCI-H522 lung. The growth with A549/ATCC NSCLC is 92%; in the experiment with 786-0 renal it was 102%; in the experiment with COLO 205 colon, 116%; in the experiment with DU-145 prostate it was 107%; with K-562 leukemia, 100%; with MALME-3M melanoma it was 94.5%. The growth in the experiment on RXF 393 renal was 114%; with SF-295 CNS, 97.7%; with SF-539 CNS, 100%; in the experiment with UACC-257 melanoma, 82.2%; with M14 melanoma, 100%.
Take `c1ccc(Sc2ccccc2)cc1`: the growth with NCI-H23 lung is 105%; in the experiment on NCI-H226 lung, 103%; in the experiment with NCI-H322M lung, 118%; with HOP-62 NSCLC, 104%; with HOP-92 NSCLC it was 90.9%; with NCI-H522 lung, 139%. Besides, the growth with A549/ATCC NSCLC is 96.6%; in the experiment with 786-0 renal, 113%; in the experiment on COLO 205 colon, 115%; with DU-145 prostate it was 105%; with K-562 leukemia, 112%; in the experiment on MALME-3M melanoma it was 94.4%. In addition, the growth was 109% in the experiment with MDA-MB-231 breast; 114% in the experiment on RXF 393 renal; 97% in the experiment with SF-268 CNS; 103% in the experiment on SF-539 CNS; 88.3% in the experiment with UACC-257 melanoma.
Consider `COc1cc2c(cc1O)CC[C@@H]1C2CC[C@@]2(C)C1CC[C@@H]2O` (stereo not given in full), for which the growth is 406% in the experiment with NCI-H23 lung; 57.7% in the experiment on NCI-H226 lung; 53.5% in the experiment with NCI-H322M lung; 33.3% with HOP-62 NSCLC; 79.8% in the experiment on HOP-92 NSCLC; 1.84% (active) with NCI-H522 lung. In addition, the growth in the experiment on A549/ATCC NSCLC is 13.9%; in the experiment on 786-0 renal it was 36%; in the experiment with COLO 205 colon, 82.5%; in the experiment with DU-145 prostate, 11%; in the experiment with K-562 leukemia, 2.79% (active); in the experiment with MALME-3M melanoma it was 48.1%. Further, the growth in the experiment with MDA-MB-231 breast was 26.7%; in the experiment on RXF 393 renal, -4.44% (active); with SF-268 CNS, 50.6%; in the experiment on SF-295 CNS, 25.2%; in the experiment on SF-539 CNS it was -4.91% (active); in the experiment with UACC-257 melanoma, 23.3%.
Turning to `O=C1OC(=O)C2C1C1(Cl)C(Cl)=C(Cl)C2(Cl)C2C(=O)OC(=O)C21` (stereo not given), the growth is 101% with NCI-H23 lung; 97.5% with NCI-H226 lung; 107% in the experiment on NCI-H322M lung; 104% with HOP-62 NSCLC; 107% with NCI-H460 lung; 102% with 786-0 renal. Also, the growth with COLO 205 colon was 93.9%; with DU-145 prostate, 116%; in the experiment on K-562 leukemia, 105%; with MALME-3M melanoma it was 98.2%; in the experiment with MDA-MB-231 breast, 122%; in the experiment on RXF 393 renal it was 100%. For the same molecule, the growth in the experiment on SF-268 CNS was 105%; with SF-295 CNS, 105%; in the experiment with SF-539 CNS, 98.8%; in the experiment on M14 melanoma, 101%.
`O=C1C=C(O)C(=O)C=C1O`: the growth is 94.8% in the experiment on NCI-H23 lung; 114% in the experiment with NCI-H226 lung; 112% with NCI-H322M lung; 97.9% in the experiment with HOP-62 NSCLC; 107% in the experiment on NCI-H460 lung; 112% in the experiment on A549/ATCC NSCLC. Besides, the growth in the experiment on 786-0 renal is 107%; in the experiment on DU-145 prostate it was 119%; in the experiment on K-562 leukemia, 103%; in the experiment on MALME-3M melanoma it was 144%; with MDA-MB-231 breast, 104%; in the experiment on RXF 393 renal, 150%. Besides, the growth with SF-268 CNS is 101%; in the experiment on SF-295 CNS, 115%; in the experiment with SF-539 CNS it was 98.7%; in the experiment on UACC-257 melanoma, 107%; in the experiment with M14 melanoma, 104%.

The values above are taken from PubChem BioAssay (NCI).
